Screens (PubChem)
The list is not random: actives were taken first. Their share in the collection is about 9.4%.
Pf growth 96h: P. falciparum growth inhibition at 96 hours; AID 504834; 6.9% of 320,000 active; Potency, µM (titrated, usually from 28.7 µM), for the others: at the top dose activity change, negative = inhibition, most hits filed as inhibitors; P. falciparum luciferase reporter growth, 96 h; note: % is set by controls: 0 for no effect and ±100 for the full control effect
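Readout is luminescence from an integrated firefly luciferase in P. falciparum. Red cells, 2% hematocrit and 0.05% parasitemia final, were cultured with compound through two parasite generations (96 hours) at 37 C, 5% CO2.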
SARS PLpro yeast: inhibitors of SARS-CoV papain-like protease in yeast; 0.19% of 330,000 active; Potency, µM (top dose mostly 32.9 µM), without a hit: at the top dose activity, positive = growth rescue, usual class: activators; S. cerevisiae expressing SARS-CoV PLpro, growth rescue; calls by dose curve; note: 0% is about no effect; nearly all actives have a fitted effect of over 55% in size
AMA1-RON2 inh: AMA1-RON2 (P. falciparum) interaction inhibition; AlphaScreen AMA1-biotinylated RON2 peptide binding; Potency, µM (titrated, usually from 58.2 µM), without a hit: at the top dose activity change, negative = inhibition, actives largely listed as inhibitors; 0.2% of 360,000 active; AID 720542;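 note: 0% = vehicle wells and -100% = peptide control; nearly all actives have a fitted effect of over 45% in size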
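AMA1 (3D7) with his tag at 25 nM final met compounds first, then biotinylated RON2 peptide at 25 nM; detection used donor plus acceptor beads, 10 µg/mL apiece, read by AlphaScreen after 30 min at room temperature.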
Pf growth 48h: inhibits P. falciparum growth in the first generation, 48 h; 5.9% of 310,000 active; AID 504832; Potency, µM (highest dose often 28.7 µM), inactives show at the highest dose activity change, negative = inhibition, hits mostly inhibitors; P. falciparum luciferase growth in erythrocytes, 48 h; note: % is set by controls: 0 for no effect and ±100 for the full control effect
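Read-out is firefly luciferase luminescence from an integrated reporter in P. falciparum, so falling signal marks reduced parasite growth. Infected erythrocytes were at 2% hematocrit and 0.1% parasitemia (final) in Albumax-supplemented RPMI 1640.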
Numbers without * were called inactive; u = inconclusive; x = not tested or not shown; [ ] = dose if it differs, or a comment. Unless noted, calls come from the whole dose curve; as a rule, active = well fitted curve in the direction sought with a large enough effect; inconclusive = small, poorly fitted or top-dose-only effect, or another doubt; inactive = no such curve, though single readings can be large; an effect the other way counts as inactive or inconclusive. Potency is the fitted concentration of half-maximal effect.

SMILES	Pf growth 96h	SARS PLpro yeast	AMA1-RON2 inh	Pf growth 48h
CCc1cc2c(CN3CCN(CCO)CC3)cc(=O)oc2cc1O	u	8%	24%	13µM*
COc1ccc(NS(=O)(=O)c2ccc(-c3coc(C)n3)cc2)cc1	151%	0%	0%	0%
O=C(CN(CCO)c1ccccc1)Nc1cccc(S(=O)(=O)N2CCCC2)c1	13µM*	-1%	17%	-29%
CCOC(=O)CSc1nc(N2CCOCC2)c2c(c1C#N)CC(C)(C)OC2	u	4%	-2%	-11%[0.00184 µM]
C=C(C)CSc1nc2sc3c(c2c(=O)n1-c1ccc(OC)cc1)CCN(C)C3	1µM*	-1%	13%	1.9µM*
COc1cccc(C(C(=O)NC(C)(C)C)N(C(=O)CCC(=O)Nc2cc(C)on2)C(C)C)c1OC (centres undefined)	u	4%	-13%	12µM*
CCCCOc1ccc(N(CC(=O)NC2CCCCC2)C(=O)CCC(=O)Nc2ccccn2)cc1	u	x	4%	12µM*
CC(C)OCCCNC(=O)c1ccc(N(C)S(C)(=O)=O)cc1	-21%	0%	-3%	16%
O=C(NCc1ccccn1)Nc1ccccc1	-17%	0%	-6%	103%
Cc1cc(C)c(N=Cc2c(O)c3ccccc3oc2=O)c(C)c1	2%	1%	7%	10µM*
CC(C)(C)NCC(O)COc1c(F)cc(Br)cc1F (centres undefined)	x	0%	4%	12µM*
COCc1cc(N2CCN(c3ccccc3F)CC2)nc(-c2ccccc2)n1	8%	-8%	0%	-8%
COc1ccccc1NC(=S)NC1CCCCCCCCCCC1	u	0%	94%	1.5µM*
CCN1C/C(=C/c2cccc([N+](=O)[O-])c2)C(=O)/C(=C/c2cccc([N+](=O)[O-])c2)C1	2.3µM*	-23%	-25%	1.7µM*
O=C(Cc1c[nH]c2ccccc12)NCc1cccs1	33%	6%	-3%	53%
COc1ccc(NC(=O)CC2C(=O)N(c3ccc(Cl)cc3)C(=S)N2CCc2ccccn2)cc1 (centres undefined)	u	4%	3%	u
COc1cc(/C=N/NC(=O)CSc2cc(C)c(Br)cc2C)ccc1O	x	-8%	56%	2%
CC(=O)Nc1ccc(NC(=O)C2C3C=CC(C3)C2C(=O)O)cc1 (centres undefined)	1.7µM*	2%	12%	6%
CCOc1cc(C(=O)Nc2ccc3c(c2)OCO3)ccc1OCCOc1ccccc1Cl	12%	x	0%	17%
Cc1onc(-c2ccccc2)c1C(=O)OCC(=O)Nc1cccc(Cl)c1	u	-2%	1%	12µM*
O=C(O)c1ccc2c3c(cccc13)C(=O)N(c1ccccc1)C2=O	u	-2%	-3%	0%
CCC(=O)N1CCc2cc(S(=O)(=O)NCCCN3CCN(Cc4ccccc4)CC3)ccc21	6%	12%	14%	u
CSc1ccccc1COC(=O)Nc1ccccc1C	-27%	0%	2%	u
CCOC(=O)c1c(-c2ccc(C)o2)csc1NC(=S)NC(=O)c1ccc(F)cc1	7.4µM*	8%	15%	8.3µM*
CC1CCN(c2ccc(NC(=O)C3CCCN3S(=O)(=O)c3ccc(F)cc3)cc2)CC1 (centres undefined)	12µM*	7%	-12%	u
SMILES	Pf growth 96h	SARS PLpro yeast	AMA1-RON2 inh	Pf growth 48h
Cc1cc(=O)[nH]c(N/N=C/c2c(C)nn(-c3ccc(F)cc3)c2Cl)n1	10µM*	-2%	4%	4.7µM*
CC1(C)CC(=O)C2=C(C1)O[C@@]1(CCCCN3C(=O)c4ccccc4C3=O)Cc3cc(C#N)ccc3C2O1	49%[5.75 µM]	2%[6.58 µM]	x	1.5µM*
O=C1C(Cl)=C(Nc2ccc(O)cc2)C(=O)c2ccccc21	-15%	-2%	-3%	u
CC1=C(C(=O)Nc2cccc(C(=O)NC(C)c3ccccc3)c2)SCCO1 (centres undefined)	u	0%	-9%	u
Cc1ccc(NC(=O)COc2ccc(N(C)S(=O)(=O)c3ccc(F)cc3)cc2)cc1	10µM*	3%	-10%	u
CC(C)(C)NC[C@@H](O)COc1ccccc1C1CCCC1	2.3µM*	x	x	2.9µM*
O=[N+]([O-])c1ccc(O)c(CN2CCCCCC2)c1	3%	0%	-11%	2%
CCOC(=O)C1(Cc2ccc(OC)cc2)CCN(C(=O)CN2CCN(CC)CC2)CC1	u	1%	12%	-20%
O=C(CSc1ccccc1)Nc1ccc(-c2nc3ccccc3[nH]2)cc1	-16%	-17%	-6%	u
CC(C)C[C@@H]1NC(=O)N(CCCn2ccnc2)C1=O	11%	0%	-3%	12%
C[C@]12CC[C@@H]3c4ccc(O)cc4CC[C@H]3[C@@H]1CCC2=O	13µM*	-5%	-2%	u
NNC(=O)c1nnn(-c2nonc2N)c1-c1cccs1	44%	-1%	19%	13%
Cc1ccc(Nc2nc(-c3sc(C)nc3C)cs2)cc1	u	-21%	-14%	31%
C/C(=N\NC(=O)c1ccc(C)cc1)c1c(C)[nH]n(-c2ccccc2)c1=O	15µM*	u	56%	-4%
CCCCOC(=O)Nc1ccc(S(=O)(=O)Nc2nc(C)cc(C)n2)cc1	u	0%	9%	-5%
Cc1ccc(N(C(=O)Cn2nnc3ccccc32)C(C(=O)NCc2ccco2)c2cccnc2)cc1 (centres undefined)	u	-3%	26%	10µM*
COCCNC(=S)N(CCc1c(C)[nH]c2ccc(C)cc12)Cc1cc(OC)c(OC)c(OC)c1	9.3µM*	9%	-7%	u
COc1cccc(C(=O)N/N=C/c2ccc(Oc3ccc([N+](=O)[O-])cn3)c(OC)c2)c1	-2%	7%	33%	4%
CCCCN(CC)CCNC(=O)c1cc2c(-c3ccc(Cl)cc3)nn(C)c2s1	-1%	1%	-18%	0.33µM*
CCOc1cccc(/C=N/NC(=O)C2CCCC2)c1O	7%	u	100%	8%
COc1ccc(Cl)cc1Nc1nc(-c2sc(NC(=O)c3ccccc3)nc2C)cs1	2.9µM*	-1%	x	1.9µM*
Cc1ccc2nc(NC(=O)CC3Oc4ccccc4NC3=O)sc2c1 (centres undefined)	14%	1%	9%	20%
O=C(CN1C(=O)CSC1=O)Nc1ccccc1N1CCOCC1	8%	-6%	1%	-2%
COc1ccc2[nH]c(CN3CCN(CCC(C)C)C(CCO)C3)c(C)c2c1 (centres undefined)	u	0%	-4%	15%
O=C(NCc1ccccc1C(F)(F)F)C12CN(Cc3ccccc3)CC1C(c1ccc([N+](=O)[O-])cc1)=NO2 (centres undefined)	u	-3%	-14%	3.3µM*
Cc1ccc(-c2nnc(N3CCC(C)CC3)c3ccccc23)cc1C	u	-1%	-18%	13µM*
O=C(NCc1nnnn1-c1ccccc1)c1ccc2ccccc2c1	x	x	-8%	x
COc1ccc(C2(c3ccc(OC)cc3)NC(=O)N(CC(=O)NCC(C)c3ccccc3)C2=O)cc1 (centres undefined)	12µM*	1%	-7%	12µM*
